# Test results published in the supplement of paper PMC8728848.
# Only a selection was taken, and the strongest signals are over-represented in it overall.
# B1: MAL (Maackia amurensis) (protein)
# chain: SDELSFTINNFMPNQGDLLFQGVATVSPTGVLQLTSEENGQPLEYSVGRVLYTAPVRIWDSTTGAVASFSTSFTFVVKAARGASDGLAFFLAPPDSQIPSGSVSKYLGLFNNSNSDSSNQIVAVEFDTYFGHSYDPWDPNYRHIGIDVNGIESIKTVQWDWINGGVAFATITYLAPNKTLIASLVYPSNQTSFIVAASVDLKEILPEWVRVGFSAATGAPKAVETHDVRSWSFTSTLEANSPADVDN
# Experiments:
# Assay in all cases: glycan array binding signal (z-score within array); higher = stronger binding
# Conditions in all cases: glycan notation: IUPAC condensed, linker removed
# [1] = biological target: Fuc(a1-2)Gal(b1-3)GalNAc(b1-3)Gal
# In short: (§1)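 The binding signal is a Z-score computed within each array. Data were drawn from 3228 arrays in the Consortium for Functional Glycomics database, restricted to those with a known protein sequence. Scores were averaged over arrays of the same protein sequence at different concentrations or buffers, and over linkers, and negative values can be taken as non-binding.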
# [2] = biological target: Fuc(a1-2)Gal(b1-4)[Fuc(a1-3)]GlcNAc
# In short: as §1
# [3] = biological target: Fuc(a1-2)[Gal(a1-3)]Gal(b1-4)[Fuc(a1-3)]GlcNAc
# In short: as §1
# [4] = biological target: Gal(b1-3)[Fuc(a1-4)]GlcNAc(b1-3)Gal(b1-4)GlcNAc
# In short: as §1
# [5] = biological target: Gal(b1-3)[Fuc(a1-4)]GlcNAc(b1-3)Gal(b1-4)[Fuc(a1-3)]GlcNAc
# In short: as §1
# [6] = biological target: Gal3S(b1-4)Glc
# In short: as §1
# [7] = biological target: Gal3S(b1-4)Glc6S
# In short: as §1
# [8] = biological target: Gal3S(b1-4)GlcNAc
# In short: as §1
# [9] = biological target: Gal3S(b1-4)GlcNAc6S
# In short: as §1
# [10] = biological target: Gal3S6S(b1-4)GlcNAc
# In short: as §1
# [11] = biological target: Gal6S(b1-4)GlcNAc
# In short: as §1
# [12] = biological target: GlcNAc(a1-3)Gal(b1-4)GlcNAc
# In short: as §1
# [13] = biological target: GlcNAc(b1-3)[GlcNAc(b1-6)]GalNAc
# In short: as §1
# [14] = biological target: GlcNAc(b1-4)[GlcNAc(b1-6)]GalNAc
# In short: as §1
# [15] = biological target: Man(a1-2)Man(a1-3)[Man(a1-2)Man(a1-6)]Man(a1-6)[Man(a1-3)[Man(a1-6)]Man(a1-6)]Man(b1-4)GlcNAc(b1-4)GlcNAc
# In short: as §1
# [16] = biological target: Neu5Ac(a2-3)GalNAc
# In short: as §1
# [17] = biological target: Neu5Ac(a2-3)GalNAc(b1-4)GlcNAc
# In short: as §1
# [18] = biological target: Neu5Ac(a2-3)[GalNAc(b1-4)]Gal(b1-4)Glc
# In short: as §1
# [19] = biological target: Neu5Ac(a2-6)Gal(b1-4)Glc
# In short: as §1
# [20] = biological target: Neu5Gc(a2-3)Gal(b1-4)[Fuc(a1-3)]GlcNAc
# In short: as §1
binder,measurement,setting,value
B1,glycan array binding signal (z-score),[1],-0.382
same,glycan array binding signal (z-score),[2],0.544
same,glycan array binding signal (z-score),[3],-0.348
same,glycan array binding signal (z-score),[4],-0.428
same,glycan array binding signal (z-score),[5],-0.272
same,glycan array binding signal (z-score),[6],4.98
same,glycan array binding signal (z-score),[7],4.51
same,glycan array binding signal (z-score),[8],4.96
same,glycan array binding signal (z-score),[9],5.35
same,glycan array binding signal (z-score),[10],0.345
same,glycan array binding signal (z-score),[11],-0.066
same,glycan array binding signal (z-score),[12],-0.353
same,glycan array binding signal (z-score),[13],-0.374
same,glycan array binding signal (z-score),[14],-0.221
same,glycan array binding signal (z-score),[15],-0.305
same,glycan array binding signal (z-score),[16],-0.392
same,glycan array binding signal (z-score),[17],-0.416
same,glycan array binding signal (z-score),[18],-0.394
same,glycan array binding signal (z-score),[19],0.057
same,glycan array binding signal (z-score),[20],-0.371
